This passage reports outcome and potentiation results from PubChem BioAssay.

For some assays here: Entries with a potency or affinity are not part of this list. The source made the active and inactive calls.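 Rule for the calls, unless noted: active = primary screen activator hit with a dose response curve and TRPC4 channel activation at any tested dose; inactive = no activation, no dose response, or not a primary hit.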

In assay [1] the test system is TRPC4 beta (transient receptor potential cation channel C4), mouse. Nature of the assay: TRPC4 cation channel opening, retest – cell-based, Fluo4 calcium, HEK293 TRPC4beta/mu-opioid, duplicates, 10 µM, confirmation (AID 2426;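 active = fluorescence ratio normalized to control raised more than 50% in primary screen plus both repeat runs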). To be noted: Fluo4 calcium fluorescence, at 10 µM; stronger effect = higher value.
For assay [2], the system named is transient receptor potential cation channel C4 beta (TRPC4), mouse. In words: TRPC4 cation channel opening, second retest – cell-based, second round, Fluo4, HEK293 TRPC4beta/mu-opioid, 1 µM, confirmation (AID 2461;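 active = primary screen active and over 50% activation in each of two duplicate runs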). The note with it: Fluo4 calcium fluorescence, at 1 µM; stronger effect = higher value.
Assay [3] has as its system TRPC4 (transient receptor potential cation channel C4 beta), mouse. Nature of the assay: potentiation of DAMGO EC20 TRPC4 response – cell-based, second round, Fluo-4, HEK293 TRPC4beta/mu-opioid, 1 µM, confirmation (AID 2554;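 active = primary screen hit whose fluorescence ratio, in both repeats, exceeds the weak agonist control mean by 3 SD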). The note with it: DAMGO EC20, Fluo-4 calcium flux, at 1 µM; stronger effect = higher value.
In assay [4] the test system is TRPC4 beta (transient receptor potential cation channel C4), mouse. Nature of the assay: potentiation of DAMGO EC20 TRPC4 response – cell-based, Fluo-4, HEK293 TRPC4beta/mu-opioid, confirmation (AID 2555;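 active = primary screen hit whose calcium fluorescence ratio, in both repeats, exceeds the weak agonist control mean by 3 SD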). The note with it: DAMGO EC20, Fluo-4 calcium flux, at 10 µM; stronger effect = higher value. For orientation: A change in cytosolic calcium serves as a functional read-out for many receptors and channels.

The target of assay [5] is Short transient receptor potential channel 4 (Mus musculus) (UniProt Q9QUQ5). Nature of the assay: blockers of DAMGO-evoked TRPC4 calcium flux – cell-based, Fluo4, HEK293 TRPC4beta/mu-opioid, confirmation (AID 2636;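 active = calcium signal cut by more than 3 SD below the full-agonist control yet still positive, in both repeats and the earlier primary screen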). To be noted: at 10 µM; stronger effect = higher value.
Assay [6] shares this target. Nature of the assay: blockers of DAMGO-evoked TRPC4 calcium flux – cell-based, second round, Fluo4, HEK293 TRPC4beta/mu-opioid, 1 µM, confirmation (AID 2637;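 active = calcium signal ratio cut to more than 3 SD under the fully stimulated control mean yet still positive, in both repeats and the primary screen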). The note with it: at 1 µM; stronger effect = higher value.
Assay [7] shares this target. Nature of the assay: calcium entry via TRPC4 opening agents – cell-based, HEK293 TRPC4/mu-opioid, Fluo-4 calcium, dose response (AID 434937).
Assay [8] has the same target. In words: potentiation of DAMGO-evoked TRPC4 calcium signal – cell-based, HEK293 TRPC4/mu-opioid, Fluo-4 calcium, EC20 DAMGO, dose response (AID 434941;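 active = earlier screen potentiator hit that boosts the TRPC4 ion channel at some dose, with a dose response; inactive = no potentiation, no dose response, or not a prior hit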;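 note: calcium entry triggered by an EC20 dose of DAMGO at the co-expressed mu-opioid receptor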).
The target is the same in assay [9]. Nature of the assay: block of DAMGO-driven TRPC4 calcium entry – cell-based, HEK293 TRPC4/mu-opioid, Fluo-4 calcium, dose response (AID 434942;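 active = primary screen inhibitor hit that blocks the TRPC4 channel at some tested dose, yielding a dose curve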).
Assay [10] addresses Short transient receptor potential channel 6 (Mus musculus) (UniProt Q61143). In words: TRPC6 blockade by TRPC4 inhibitor hits – cell-based, HEK293, membrane potential dye, duplicate, selectivity assay for TRPC4 inhibitor project, confirmation (AID 434948;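 active = active in primary screen and both duplicates, each dropping signal beyond three positive-control SD with fluorescence still positive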). The note with it: HEK293 TRPC6, membrane potential dye fluorescence, at 10 µM, stimulated with maximal-effect acetylcholine; stronger effect = higher value.

Assay [11] shares this target. In words: TRPC6 opening by TRPC4 activator hits – cell-based, HEK293, membrane potential dye, duplicate, selectivity assay for TRPC4 activator project, confirmation (AID 434950;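 active = membrane potential signal rise above negative control mean plus 3 SD in both duplicates, also active in the earlier TRPC4 screen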). To be noted: HEK293 TRPC6, membrane potential fluorescence, at 10 µM; activation: stronger effect = higher value; outcome: activation.
Assay [12] shares this target. In words: positive modulators of mouse TRPC6 channel – HEK293 cells, membrane potential dye, duplicate, selectivity assay for TRPC4 potentiator project, confirmation (AID 434952;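 active = compound raising the membrane signal above positive-control mean plus 3 SD in both repeats, and a primary screen hit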). To be noted: HEK293 TRPC6, membrane potential dye fluorescence, at 10 µM, maximal acetylcholine added after compound; stronger effect = higher value.
The target of assay [13] is Short transient receptor potential channel 4 (Mus musculus) (UniProt Q9QUQ5). In words: calcium flux activators in TRPC4/5HT1a cells, counter-screen for TRPC4 activator project, cell-based, second counter screen, HEK293 TRPC4/5HT1a, Fluo-4 (AID 434977;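 active = calcium signal rise above buffer-control mean plus 5 SD in both duplicates, and also a hit in the primary screen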). The note with it: Fluo-4 calcium flux, at 10 µM; stronger effect = higher value.
Assay [14] is described as follows: serotonin-gated TRPC4 signal block – cell-based, second counter screen, HEK293 TRPC4/5HT1a, Fluo-4, counter-screen for TRPC4 inhibitor project, confirmation (AID 434978;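 active = primary screen active whose calcium signal fell more than 3 SD beyond the full-serotonin control mean in both duplicate plates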;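 note: serotonin given first at submaximal then at maximal dose after compound preincubation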). The note with it: Fluo-4 calcium flux, at 10 µM, serotonin added to trigger calcium flux; stronger effect = higher value. A general note: The purpose of a counterscreen is to sort out artefacts and off-target activity.

Assay [15] relates to TRPC4 (mouse), co-expressed with 5HT1a in HEK293. In words: enhancement of serotonin-evoked TRPC4 response – cell-based, second counter screen, HEK293 TRPC4/5HT1a, Fluo-4, counter-screen for TRPC4 potentiator project, confirmation (AID 434979;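 active = signal rise over 3 SD above mean of control wells given weak agonist, in both repeats and first screen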). The note with it: Fluo-4 calcium flux, at 10 µM, serotonin added at its EC20 dose; stronger effect = higher value.
A short description of assay [16]: nonspecific calcium rise without TRPC4 – cell-based, HEK293 mu-opioid receptor line, counter-screen for TRPC4 activator project, confirmation (AID 449723;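 active = hit in primary screen, with calcium signal over 5 SD above buffer well mean in both duplicates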;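 note: counter screen cells carry the mu-opioid receptor alone and lack TRPC4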). To be noted: HEK293 mu-opioid cells, Fluo-4 calcium fluorescence, at 10 µM; stronger effect = higher value.
A short description of assay [17]: nonspecific potentiation of DAMGO calcium response – cell-based, HEK293 mu-opioid receptor line, counter-screen for TRPC4 allosteric potentiator project, confirmation (AID 449724;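 active = calcium signal rise more than 3 SD above the low-dose agonist control mean, in both duplicate plates and the primary screen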;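 note: HEK293 cells carrying mu-opioid receptor only with no TRPC4 channel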). To be noted: HEK293 mu-opioid receptor cells, Fluo-4 calcium flux, at 10 µM, compound added before EC20 DAMGO stimulus; stronger effect = higher value.

Sequence of Short transient receptor potential channel 4 (Mus musculus) (Q9QUQ5 whole entry, looked up): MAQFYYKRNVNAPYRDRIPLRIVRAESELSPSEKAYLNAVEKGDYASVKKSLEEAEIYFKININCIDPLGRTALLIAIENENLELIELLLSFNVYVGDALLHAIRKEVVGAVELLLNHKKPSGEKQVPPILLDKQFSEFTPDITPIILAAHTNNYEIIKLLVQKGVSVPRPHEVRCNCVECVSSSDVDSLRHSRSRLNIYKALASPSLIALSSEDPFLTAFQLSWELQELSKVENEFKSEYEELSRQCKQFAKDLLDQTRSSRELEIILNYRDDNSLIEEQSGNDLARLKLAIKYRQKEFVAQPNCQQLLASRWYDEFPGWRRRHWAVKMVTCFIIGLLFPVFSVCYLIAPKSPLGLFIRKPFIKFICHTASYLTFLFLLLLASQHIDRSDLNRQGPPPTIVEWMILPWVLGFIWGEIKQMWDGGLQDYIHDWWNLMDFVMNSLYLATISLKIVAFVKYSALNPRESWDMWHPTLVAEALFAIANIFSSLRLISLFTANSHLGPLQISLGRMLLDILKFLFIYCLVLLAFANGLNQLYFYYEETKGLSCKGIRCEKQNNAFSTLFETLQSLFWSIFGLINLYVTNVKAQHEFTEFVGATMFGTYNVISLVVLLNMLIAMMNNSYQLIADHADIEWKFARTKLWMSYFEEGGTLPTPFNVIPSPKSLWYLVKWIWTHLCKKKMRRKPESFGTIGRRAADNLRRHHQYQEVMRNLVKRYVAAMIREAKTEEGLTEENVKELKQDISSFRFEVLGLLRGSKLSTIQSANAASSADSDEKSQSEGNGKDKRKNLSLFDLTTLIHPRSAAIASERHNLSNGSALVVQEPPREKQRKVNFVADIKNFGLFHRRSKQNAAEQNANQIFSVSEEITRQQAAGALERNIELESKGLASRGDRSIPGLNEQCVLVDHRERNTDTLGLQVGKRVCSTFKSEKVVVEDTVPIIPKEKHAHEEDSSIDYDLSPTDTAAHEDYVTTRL
Sequence of Short transient receptor potential channel 6 (Mus musculus) (Q61143 whole entry, looked up): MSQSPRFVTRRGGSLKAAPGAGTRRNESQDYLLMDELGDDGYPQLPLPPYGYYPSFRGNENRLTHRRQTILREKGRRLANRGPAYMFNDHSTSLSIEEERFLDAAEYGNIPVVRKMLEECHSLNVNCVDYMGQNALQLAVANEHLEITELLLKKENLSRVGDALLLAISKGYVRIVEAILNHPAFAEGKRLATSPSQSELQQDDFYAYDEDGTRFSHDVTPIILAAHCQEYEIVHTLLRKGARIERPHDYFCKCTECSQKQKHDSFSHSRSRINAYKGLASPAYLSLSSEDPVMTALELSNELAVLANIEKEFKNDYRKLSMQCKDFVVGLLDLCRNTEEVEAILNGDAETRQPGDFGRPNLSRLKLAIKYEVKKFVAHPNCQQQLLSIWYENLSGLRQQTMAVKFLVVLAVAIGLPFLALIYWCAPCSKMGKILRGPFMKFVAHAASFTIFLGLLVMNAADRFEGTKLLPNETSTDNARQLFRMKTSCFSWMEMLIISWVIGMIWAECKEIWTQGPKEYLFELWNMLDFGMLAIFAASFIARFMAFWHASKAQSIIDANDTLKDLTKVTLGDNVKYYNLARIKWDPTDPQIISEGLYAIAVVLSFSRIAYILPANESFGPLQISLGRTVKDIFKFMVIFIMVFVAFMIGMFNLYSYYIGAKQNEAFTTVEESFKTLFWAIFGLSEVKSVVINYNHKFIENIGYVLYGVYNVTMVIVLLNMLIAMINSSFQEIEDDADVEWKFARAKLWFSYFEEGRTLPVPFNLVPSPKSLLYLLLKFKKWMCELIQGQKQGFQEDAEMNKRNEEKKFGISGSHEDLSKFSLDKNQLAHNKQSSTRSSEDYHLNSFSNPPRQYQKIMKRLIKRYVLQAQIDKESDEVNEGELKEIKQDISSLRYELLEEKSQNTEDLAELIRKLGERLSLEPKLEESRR

Turning to `CCCc1ccc(OCc2ccc(C(=O)N3CCSCC3)o2)cc1`, the outcome in assay [1], in [2], in assay [3], in assay [5], in assay [6] and in assay [7] was inactive. Further, the outcome in [8], in assay [9], in assay [10], in [11], in assay [12] and in [13] was inactive. Further, the result in assay [14], in [16] and in [17] was inactive. Moreover, the potentiation in assay [4] is 36% (active); in assay [15] it was 30.2% (active).
`CC1(C)CC(=O)C(C=NCCN2CCN(C3CC(=O)N(c4cccc(Br)c4)C3=O)CC2)=C(O)C1` (stereo unspecified): the result in assay [1], in [2], in assay [4], in [5], in assay [6] and in assay [7] was inactive. Also, the outcome in assay [8], in assay [9], in assay [10], in [11], in assay [12] and in assay [13] was inactive. Moreover, the outcome in [14], in assay [16] and in assay [17] was inactive. Also, the potentiation in assay [3] was 12% (active); in [15], 16.8% (active).
Consider `Cc1[nH]nc(Nc2ccccc2)c1[N+](=O)[O-]`, for which the outcome in [1], in assay [2], in assay [3], in assay [4], in assay [5] and in assay [6] was inactive. Further, the result in [7], in [8], in assay [9], in assay [10], in assay [11] and in assay [12] was inactive. Besides, the outcome in assay [13], in [14], in assay [16] and in [17] was inactive. Moreover, the potentiation in assay [15] is 20.8% (active).
Regarding `Cc1[nH]c2ccccc2c1C(=O)CN1C(=O)NC(C)(c2ccc(Cl)cc2Cl)C1=O` (stereo unspecified), the result in [1], in assay [2], in assay [3], in assay [5], in assay [6] and in [7] was inactive. Further, the outcome in assay [8], in [9], in assay [10], in assay [11], in assay [12] and in assay [13] was inactive. Also, the outcome in assay [14], in assay [16] and in [17] was inactive. In addition, the figures for the potentiation in [4] and in assay [15] were 21% (active) and 37.7% (active), respectively.
In the case of `COc1ccc(C(CNC(=O)C2CC2)N(C)C)cc1` (stereo unspecified), the result in assay [1], in assay [2], in [3], in [4], in assay [5] and in assay [6] was inactive. Also, the outcome in assay [7], in assay [8], in [9], in assay [10], in [11] and in assay [12] was inactive. The result in assay [13], in assay [14], in assay [15], in assay [16] and in assay [17] was inactive.
Take `NC(=S)N/N=C1/CCSc2ccc3ccccc3c21`: the result in assay [1], in assay [2], in assay [3], in [5], in assay [6] and in assay [7] was inactive. Further, the result in assay [8], in assay [9], in assay [10], in assay [11], in assay [12] and in assay [13] was inactive. Also, the result in assay [14], in [16] and in [17] was inactive. Besides, the potentiation in assay [4] is 25% (active); in [15] it was 18.7% (active).
For `CCN1CCN(C(=O)c2cc(-c3ccc(Cl)s3)nc3ccccc23)CC1`, the result in assay [1], in [2], in assay [3], in assay [5], in assay [6] and in assay [7] was inactive. Further, the outcome in [8], in [9], in assay [10], in [11], in [12] and in assay [13] was inactive. Further, the result in assay [14], in assay [16] and in [17] was inactive. The potentiation in assay [4] was 148% (active); in assay [15], 37% (active).
Regarding `NS(=O)(=O)c1ccc(Oc2ccc(S(N)(=O)=O)cc2)cc1`, the outcome in assay [1], in [2], in [3], in [4], in assay [5] and in [6] was inactive. In addition, the result in [7], in assay [8], in assay [9], in assay [10], in assay [11] and in assay [12] was inactive. For the same molecule, the result in [13], in assay [14], in assay [15], in assay [16] and in [17] was inactive.
Take `Cc1ccc(C(=O)OCCN2CCN(c3ncc(C(F)(F)F)cc3Cl)CC2)cc1`: the result in [1], in assay [2], in [3], in assay [5], in assay [6] and in assay [7] was inactive. The outcome in assay [8], in assay [9], in assay [10], in assay [11], in assay [12] and in [13] was inactive. Also, the result in [14], in assay [16] and in [17] was inactive. The potentiation in assay [4] is 9% (active); in assay [15] it was 14.3% (active).
Turning to `COc1ccccc1N1CCN(Cc2cc(=O)c(OCC(=O)NC3CCCC3)co2)CC1`, the result in assay [1], in assay [2], in assay [3], in assay [4], in [5] and in assay [6] was inactive. Besides, the outcome in assay [7], in assay [8], in assay [9], in [10], in assay [11] and in assay [12] was inactive. For the same molecule, the result in [13], in assay [14], in assay [15], in assay [16] and in [17] was inactive.
In the case of `Clc1ccc(OCCn2ccnc2)c(Br)c1`, the result in assay [1], in assay [2], in assay [3], in assay [5], in [6] and in assay [7] was inactive. In addition, the outcome in assay [8], in [9], in assay [10], in [11], in assay [12] and in [13] was inactive. Besides, the result in [14], in assay [16] and in assay [17] was inactive. Also, the values for the potentiation in assay [4] and in assay [15] were 13% (active) and 12.6% (active), respectively.
As for `CCOC(=O)C1=C(C)N(C)C(=S)NC1c1cccc(Cl)c1Cl` (stereo unspecified), the result in assay [1], in assay [2], in [3], in assay [5], in assay [6] and in assay [7] was inactive. Further, the result in [8], in assay [9], in [10], in assay [11], in assay [12] and in assay [13] was inactive. For the same molecule, the result in assay [14], in [15], in [16] and in assay [17] was inactive. Moreover, the potentiation in assay [4] is 25% (active).
On to `OC(CNCCc1ccc(C(F)(F)F)cc1)COc1ccc2ccccc2c1` (stereo unspecified), for which the outcome in assay [1], in [2], in assay [3], in assay [4], in assay [5] and in [6] was inactive. Moreover, the result in assay [7], in [8], in assay [9], in assay [10], in assay [11] and in [12] was inactive. Moreover, the outcome in assay [13], in assay [14], in assay [15], in assay [16] and in assay [17] was inactive.
